Here are results for 18 compounds from PubChem BioAssay (NCATS).

Assay [1] is described as follows: Primary qHTS for inhibitors of nuclear receptor binding SET domain protein 2 (NSD2) in an RCH-ACV wild type WT cells (2C) (AID 1645877; further: nearly all actives have a fitted effect of over 70% in size; further: potency means the concentration at half of the fitted maximal effect; on activity change, negative = cell killing: on the % scale 0 is the no-effect control and ±100 the full control effect). (qHTS replaces the single test concentration by a dilution series.)
Assay [2] concerns the target Glutathione peroxidase 1 (Homo sapiens) (UniProt P07203). Put plainly: Primary qHTS Assay for Inhibitors of Recombinant Selenoprotein Glutathione Peroxidase 1 (GPX1) (AID 1845191). Further: nearly all actives have a fitted effect of over 65% in size. On activity, negative = inhibition: on the % scale 0 is the no-effect control and ±100 the full control effect. A digest of the protocol:
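GR-coupled assay: compounds preincubated 30 min at room temperature with GPX1, then reaction started with CHP; final 10 nM GPX1, 1 mM GSH, 0.5 mM CHP, 0.5 mM NADPH, 100 nM GR, 0.01% BSA, pH 7.5 Tris buffer. NADPH fluorescence (340/450 nm) read at 0 and 15 min.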

The target of assay [3] is Phospholipid hydroperoxide glutathione peroxidase GPX4 (Homo sapiens) (UniProt P36969). Put plainly: Primary qHTS Assay for Inhibitors of Recombinant Selenoprotein Glutathione Peroxidase 4 (GPX4) (AID 1845192). Further: nearly all actives have a fitted effect of over 65% in size. On activity change, negative = inhibition: series mostly up to about 50 µM; on the % scale 0 is the no-effect control and ±100 the full control effect. A digest of the protocol:
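GR-coupled assay: recombinant GPX4 preincubated 30 min with compound at room temperature; final 200 nM GPX4, 1 mM GSH, 0.5 mM cumene hydroperoxide, 0.5 mM NADPH, 100 nM GR, 0.01% BSA, pH 7.5 Tris. NADPH fluorescence (340/450 nm) read at 0 and 15 min.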

Assay [4] deals with Luciferin 4-monooxygenase (Photinus pyralis) (UniProt P08659). Put plainly: Primary firefly luciferase (FLuc) qHTS assay for identification of artifact compounds. (AID 1845220). Further: nearly all actives have a fitted effect of over 60% in size.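 On activity change, negative = inhibition: series mostly up to about 54 µM; plate controls were DMSO vehicle for no effect and no enzyme for full effect.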 A digest of the protocol: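 Titrated compounds were incubated 15 min at RT, protected from light, with luciferin and ATP at 10 uM; reaction started with 10 nM FLuc, luminescence imaged at 5 min, and concentration-response fitted by Hill equation.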

Assay [5] in a line: Primary fluorescence-based thiol-reactive (MSTI) qHTS assay for identification of artifact compounds. (AID 1845221). Further: nearly all actives have a fitted effect of over 65% in size. Further: potency means the concentration at half of the fitted maximal effect.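 On activity change, negative = thiol reactive: series mostly up to about 54 µM; thiol-reactive compounds lower the probe fluorescence signal.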 A digest of the protocol: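 One-hour, room-temperature, dark incubation of compound with 4 uM MSTI in PBS (pH 7.4, 2% DMSO) precedes a fluorescence read at 525 nm excitation, 598 nm emission; Hill-equation fitting yields concentration-response values.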
Assay [6] relates to Nanoluciferase (engineered Oplophorus gracilirostris luciferase). Put plainly: Primary Nanoluciferase (NLuc) qHTS assay for identification of artifact compounds. (AID 1845222).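 Further: NLuc secreted into diluted conditioned medium of S16 cells; series mostly up to about 54 µM; 0% = DMSO and -100% = no enzyme.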 A digest of the protocol:
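qHTS format, against NLuc in S16 cell-conditioned medium. Nano-Glo substrate 1:100 was added after 15 min at room temperature. Luminescence was taken after a further 5 min.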

Assay [7] in a line: Primary redox qHTS assay for identification of artifact compounds. (AID 1845223).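 Further: 0% = DMSO and 100% = reference compound.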 A digest of the protocol: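 Amplex Red (25 uM) and HRP (250 mU/mL) in HBSS, with compounds for 15 min, then 250 uM DTT for 30 min, room temperature, dark. Fluorescence 525/598 nm read; normalized to DMSO and 10 uM DA3003; Hill fit.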

Each structure is given as a SMILES string. A number with no mark means an inactive call. Records with an inconclusive call do not appear. Activity calls are given as the source filed them. The call rests on the fitted dose curve; in most records, active means well fitted curve in the direction sought with a large enough effect; inconclusive means small, poorly fitted or top-dose-only effect, or another doubt; inactive means no such curve, though single readings can be large; an effect the other way counts as inactive or inconclusive.

Phospholipid hydroperoxide glutathione peroxidase GPX4 (Homo sapiens), sequence (P36969 whole entry, looked up): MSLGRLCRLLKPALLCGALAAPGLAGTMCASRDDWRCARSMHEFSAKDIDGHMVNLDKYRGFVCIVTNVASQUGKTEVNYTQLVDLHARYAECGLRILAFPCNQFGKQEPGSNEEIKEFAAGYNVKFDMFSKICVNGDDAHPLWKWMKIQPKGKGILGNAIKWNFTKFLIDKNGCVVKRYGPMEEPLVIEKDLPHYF
Glutathione peroxidase 1 (Homo sapiens), sequence (P07203 whole entry, looked up): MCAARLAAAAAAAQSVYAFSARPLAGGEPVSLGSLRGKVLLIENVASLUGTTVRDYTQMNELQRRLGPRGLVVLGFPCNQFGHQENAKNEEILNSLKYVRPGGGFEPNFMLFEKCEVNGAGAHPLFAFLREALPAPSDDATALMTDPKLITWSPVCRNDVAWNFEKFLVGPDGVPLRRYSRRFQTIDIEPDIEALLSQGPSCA

For the compound `COC(=O)CCC(=O)OC[C@]1(C)CCC[C@@]2(C)C3CC[C@]4(C)C=CC3(CCC12)C4` (stereo partly specified), the Potency result in assay [1], in assay [2], in assay [3], in assay [4], in assay [5] and in assay [6] was “inactive” in each case. For the same compound, the Potency entry in assay [7] was “inactive”.

`Cc1ccc(C)c(OCCn2cc(C(=O)O)c3ccccc32)c1`: the Potency entry in assay [1], in assay [2], in assay [3], in assay [4], in assay [5] and in assay [6] was “inactive” each time. For the same compound, the Potency entry in assay [7] was “inactive”.

Turning to `CC(=O)O[C@H]1C[C@@](O)(C(C)C)C2[C@@H](OC(=O)c3ccc(O)cc3)C[C@@]3(C)O[C@H]3C[C@]21C` (stereo partly specified), the Potency result in assay [1], in assay [2], in assay [3], in assay [4], in assay [5] and in assay [6] was “inactive” throughout. The Potency result in assay [7] was “inactive”.

As to `OCc1ccc(O[C@@H]2O[C@H](CO)[C@@H](O)[C@H](O)[C@H]2O)cc1`, the Potency result in assay [1], in assay [2], in assay [3], in assay [4], in assay [5] and in assay [6] was “inactive” throughout. For the same compound, the Potency result in assay [7] is “inactive”.

On to `C[S+](CC[C@H](N)C(=O)[O-])C[C@H]1O[C@@H](n2cnc3c(N)ncnc32)[C@H](O)[C@@H]1O` (stereo partly specified), for which the Potency entry in assay [1], in assay [2], in assay [3], in assay [4], in assay [5] and in assay [6] was “inactive” throughout. Moreover, the Potency result in assay [7] was “inactive”.

As for `C=C1C[C@]23C[C@H]1CC[C@H]2[C@@]1(C)CCC[C@@]2(C)C(=O)O[C@@H]([C@@H]3O)[C@@H]12`, the Potency result in assay [1], in assay [2], in assay [3], in assay [4], in assay [5] and in assay [6] was “inactive” throughout. Moreover, in assay [7], the Potency result was “inactive”.

In the case of `CC1=C(C(=O)O)/C(=C\CO[C@@H]2O[C@H](CO)[C@@H](O)[C@H](O)[C@H]2O)C(OC(=O)/C=C/c2ccc(O)cc2)C1` (stereo partly specified), the Potency entry in assay [1], in assay [2], in assay [3], in assay [4], in assay [6] and in assay [7] was “inactive” each time. In addition, the Potency in assay [5] was 4620 nM (active).

`COC(=O)C1=COC(O[C@@H]2O[C@H](CO)[C@@H](O)[C@H](O)[C@H]2O)[C@H]2[C@@H]1[C@H](OC(=O)CCc1ccc(O)cc1)C[C@]2(C)O` (stereo partly specified): the Potency entry in assay [1], in assay [2], in assay [3], in assay [4], in assay [5] and in assay [6] was “inactive” throughout. The Potency entry in assay [7] is “inactive”.

`CN[C@H](C(=O)N[C@H](C(=O)N(C)[C@H](/C=C(\C)C(=O)O)C(C)C)C(C)(C)C)C(C)(C)c1ccccc1`: the Potency result in assay [1], in assay [2], in assay [3], in assay [4], in assay [5] and in assay [6] was “inactive” each time. Further, in assay [7], the Potency entry was “inactive”.

Regarding `CC1CCCCN1S(=O)(=O)c1ccc(N2CCCC2=O)cc1` (stereo unspecified), the Potency entry in assay [1], in assay [2], in assay [3], in assay [4], in assay [5] and in assay [6] was “inactive” throughout. For the same compound, the Potency result in assay [7] is “inactive”.

Consider `CC(C)=CCC[C@](C)(O)[C@H]1CC[C@]2(C)[C@@H]1[C@H](O)CC1[C@@]3(C)CC[C@H](O)C(C)(C)C3[C@@H](O[C@@H]3O[C@H](CO)[C@@H](O)[C@H](O)[C@H]3O[C@@H]3OC[C@@H](O)[C@H](O)[C@H]3O)C[C@]12C` (stereo partly specified), for which the Potency result in assay [1], in assay [2], in assay [3], in assay [4], in assay [5] and in assay [6] was “inactive” in each case. The Potency result in assay [7] was “inactive”.

`CC1(C)CCC2(C(=O)OC3OC(CO)C(O)C(O)C3O)CCC3(C)C(=CCC4C5(C)CCC(OC6OC(C(=O)O)C(OC7OC(CO)C(O)C(O)C7O)C(OC7OC(CO)C(O)C(O)C7O)C6O)C(C)(C)C5CCC43C)C2C1` (stereo unspecified): the activity change, negative = cell killing in assay [1] is -7.84% [at 9.23 µM]. The Potency result in assay [2] and in assay [3] was “inactive” in each case. The activity change, negative = inhibition in assay [4] is -0.248% [at 11.6 µM]. Further, in assay [5], the activity change, negative = thiol reactive was 123% [at 11.5 µM]. Moreover, the activity, negative = inhibition in assay [6] was 1.02% [at 11.6 µM]. For the same compound, in assay [7], the redox activity (% of DA3003) was 10.6% [at 11.5 µM].

As for `COc1cc2c(cc1OC)CC(=O)N(CCCNC[C@H]1Cc3cc(OC)c(OC)cc31)CC2`, the Potency result in assay [1], in assay [2], in assay [3], in assay [4], in assay [5] and in assay [6] was “inactive” each time. The Potency entry in assay [7] is “inactive”.

For the compound `C=C[C@H]1C(O[C@@H]2O[C@H](CO)[C@@H](O)[C@H](O)[C@H]2O)OC=C2C(=O)N3CCc4c([nH]c5ccccc45)[C@H]3C[C@H]21` (stereo partly specified), the Potency result in assay [1], in assay [2], in assay [3], in assay [4], in assay [5] and in assay [6] was “inactive” in each case. The Potency entry in assay [7] is “inactive”.

Turning to `COc1ccc(-c2cnc(-c3cccc4c3-c3ccccc3C4=O)o2)cc1`, in assay [1], the Potency is 89.3 nM (active). The Potency entry in assay [2], in assay [3], in assay [4], in assay [5], in assay [6] and in assay [7] was “inactive” each time.

`C[C@@H]1O[C@@H](O[C@@H]2CO[C@@H](O[C@H]3CC[C@@]4(C)C(CC[C@]5(C)C4CC=C4[C@@H]6CC(C)(C)CC[C@]6(C(=O)O[C@@H]6O[C@H](CO)[C@@H](O)[C@H](O)[C@H]6O)CC[C@]45C)[C@]3(C)CO)[C@H](O)[C@H]2O[C@@H]2O[C@H](CO)[C@@H](O)[C@H](O)[C@H]2O)[C@H](O)[C@H](O)[C@H]1O` (stereo partly specified): the activity change, negative = cell killing in assay [1] is -18.1% [at 9.23 µM]. Besides, the Potency entry in assay [2] and in assay [3] was “inactive” in each case. Besides, in assay [4], the outcome was “inactive [at 11.6 µM]”. Moreover, in assay [5], the activity change, negative = thiol reactive was 216% [at 11.5 µM]. Further, the activity, negative = inhibition in assay [6] was -0.413% [at 11.6 µM]. The redox activity (% of DA3003) in assay [7] was 7.97% [at 11.5 µM].

On to `C[C@@H]1O[C@@H](O[C@H]2[C@H](O)[C@@H](O)[C@H](OC3CCC4(C)C5CCC(C)(C(CO)OC6OC(CO)C(O)C(O)C6O)CC5=CCC4C3(C)C)O[C@@H]2CO)[C@H](O)[C@H](O)[C@H]1O` (stereo partly specified), for which the Potency entry in assay [1], in assay [2], in assay [3], in assay [4], in assay [5] and in assay [6] was “inactive” each time. Also, the Potency entry in assay [7] is “inactive”.

In the case of `C[C@@H]1O[C@@H](O[C@H]2[C@H](OC(=O)[C@]34CCC(C)(C)C[C@H]3C3=CCC5[C@@]6(C)CC[C@H](O[C@@H]7O[C@H](C(=O)O)[C@@H](O)[C@H](O)[C@H]7O[C@@H]7O[C@H](CO)[C@H](O)[C@H](O)[C@H]7O)[C@@](C)(C=O)C6CC[C@@]5(C)[C@]3(C)C[C@H]4O)O[C@H](C)[C@H](O[C@@H]3O[C@H](C)[C@H](O)[C@H](O)[C@H]3O)[C@@H]2O)[C@H](O)[C@H](O)[C@H]1O[C@@H]1OC[C@@H](O)[C@H](O[C@@H]2O[C@H](CO)[C@@H](O)[C@H](O)[C@H]2O)[C@H]1O` (stereo partly specified), the activity change, negative = cell killing in assay [1] is -94% [at 4.96 µM]. Further, the results for the activity, negative = inhibition in assay [2] and in assay [6] were 1.71% [at 9.52 µM] and 4.73% [at 6.45 µM], respectively. Further, the outcome in assay [3] was “inactive [at 9.73 µM]”; in assay [4] it was “inactive [at 6.45 µM]”. Further, the activity change, negative = thiol reactive in assay [5] was 292% [at 6.41 µM]. Also, the redox activity (% of DA3003) in assay [7] is 3.32% [at 6.41 µM].
